In assay [1] the test system is Tov-21-G. The assay can be described thus: Primary qHTS to identify gynecologic anti-cancer compounds using libraries of approved drugs and bioactive compounds (AID 1345084). Also: nearly all actives have a fitted effect of over 55% in size. Also: potency is read from the fitted curve at half-maximal effect. The following applies: Gynecologic cancer cell panel viability, ATPlite luminescence, 48 h; series mostly up to 57.5 µM. A digest of the protocol: (§1)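 ATP-based viability (ATPlite), 1,000 cells/well, 16 h pre-incubation, 48 h compound at 37 C, 5% CO2, 15 min RT before read.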

Assay [2] relates to Tov112D. Described as above. The following applies: Gynecologic cancer cell panel viability, ATPlite luminescence, 48 h; series mostly up to 57.5 µM. A digest of the protocol:
as §1

The nature of assay [3]: Drug repurposing screens with cells derived from glioblastoma tumor samples (AID 1345199). Also: nearly all actives have a fitted effect of over 40% in size. As to conditions: GBM patient neurospheres viability, ATP luminescence, 48 h, at 45.9 µM (top of the series). The method in brief: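 Primary testing used CD133+ neurospheres from four GBM patients, seven concentrations, 48 h exposure and ATP-based viability; confirmation added three slower-growing patient lines.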

Inconclusive results are not listed. Values without a mark were called inactive. Calls of active or inactive are those of the source. Calls follow the shape of the dose curve; as a rule, active = well fitted curve in the direction sought with a large enough effect; inconclusive = small, poorly fitted or top-dose-only effect, or another doubt; inactive = no such curve, though single readings can be large; an effect the other way counts as inactive or inconclusive.
% is scaled to controls: 0 for no effect and ±100 for the full control effect.

For `Cc1ccnc(NS(=O)(=O)c2ccc(NC(=O)Nc3ccc(S(=O)(=O)Nc4nccc(C)n4)cc3)cc2)n1`, the Potency result in assay [1] and in assay [2] was “inactive” in each case.
In the case of `CN(C)C(=O)c1ccc(S(=O)(=O)c2ccc(NC(=O)[C@@](C)(O)C(F)(F)F)c(Cl)c2)cc1`, the Potency result in assay [1] and in assay [2] was “inactive” throughout.
On to `COc1cc2nccc(Oc3ccc(NC(=O)NC4CC4)c(Cl)c3)c2cc1C(N)=O`, for which the Potency entry in assay [1] and in assay [2] was “inactive” each time.
`CS(=O)(=O)c1ccc(C(=O)Nc2ccc(Cl)c(-c3ccccn3)c2)c(Cl)c1`: the Potency entry in assay [1] and in assay [2] was “inactive” throughout.
For `CN(C(=O)c1ccc(F)cc1C(F)(F)F)C1CCN(c2nnc(-c3ccnn3C)c3ccccc23)CC1`, the Potency entry in assay [1] and in assay [2] was “inactive” throughout.
On to `O=C(Nc1ccc(F)c(C(F)(F)F)c1)Nc1nnc(-c2ccncc2)s1`, for which the Potency entry in assay [1] and in assay [2] was “inactive” throughout.
In the case of `C[C@]12CCC(=O)C=C1CC[C@@H]1[C@@H]2[C@@H](O)C[C@@]2(C)[C@H]1CC[C@]2(O)C(=O)CO`, the Potency entry in assay [1] and in assay [2] was “inactive” throughout.
As for `COc1ccccc1[C@H](c1cccc2ccccc12)[C@@](C)(C#N)C(=O)N1CCC(c2cccc(C(F)(F)F)c2)CC1`, the Potency result in assay [1] and in assay [2] was “inactive” each time.
Turning to `CCc1cncnc1N1CCN(Cc2nc3ccc(C(F)(F)F)cc3[nH]2)CC1`, the Potency result in assay [1] and in assay [2] was “inactive” in each case.
Regarding `Cc1csc(NC(=O)c2sc3nc4c(c(C(F)(F)F)c3c2N)CCC4)n1`, the Potency in assay [1] is 3.55 µM (active); in assay [2], 11.2 µM (active).
For `Cc1cc(SCc2sc(-c3ccc(C(F)(F)F)cc3)nc2C)ccc1OCC(=O)O`, in that order: “inactive” and “inactive”.
In the same order, the values of `COc1cc2c(cc1OC)CN(CCc1ccc(NC(=O)c3cccc4c(=O)c5cccc(OC)c5[nH]c34)cc1)CC2` are “inactive” and “inactive”.
In the same order, the values of `COc1nc(-c2ccc3c(c2)OCO3)n(-c2ccc(NC(=O)CSc3ccccc3)cc2)n1` are “inactive” and “inactive”.
Regarding `CC(C)(N)C(=O)N[C@H](COCc1ccccc1)C(=O)N1CCC2(CC1)CN(S(C)(=O)=O)c1ccccc12`, the Potency entry in assay [1] and in assay [2] was “inactive” throughout.
On to `S=C(NCc1ccc2c(c1)OCO2)N1CCN(c2ncnc3c2oc2ccccc23)CC1`, for which the Potency result in assay [1] and in assay [2] was “inactive” in each case.
As to `CNCc1ccc(-c2[nH]c3cc(F)cc4c3c2CCNC4=O)cc1`, the Potency entry in assay [1] and in assay [2] was “inactive” each time.
Take `OCCn1cc(-c2cnc3nnn(Cc4ccc5ncccc5c4)c3n2)cn1`: the Potency result in assay [1] and in assay [2] was “inactive” throughout.
Regarding `CC[C@H](Nc1ncnc2nc[nH]c12)c1nc2cccc(F)c2c(=O)n1-c1ccccc1`, the activity change, negative = cytotoxicity in assay [1] is -9.1% [at 11.6 µM]; in assay [2], -0.869% [at 11.6 µM].
For the compound `C[C@H](NC(=O)Cc1cc(F)cc(F)c1)C(=O)N[C@@H]1C(=O)N(C)c2ccccc2-c2ccccc21`, the Potency result in assay [1] and in assay [2] was “inactive” in each case.
For the compound `O=C1CCCC2=C1C(c1[nH]ncc1Cl)N=C(Nc1nc3ccccc3o1)N2` (configuration not stated), the Potency entry in assay [1] and in assay [2] was “inactive” each time.
In the case of `COc1cccc2cc(-c3nc(C4CCC(C(=O)O)CC4)n4ncnc(N)c34)[nH]c12` (configuration not stated), in assay [1], the Potency is 3.55 µM (active).
With `COc1cc(Oc2ccnc3cc(OC)c(OC)cc23)ccc1NC(=O)NC(C)c1nccs1` (configuration not stated), the Potency result in assay [1] and in assay [2] was “inactive” in each case.
Turning to `CCC(C)n1ncn(-c2ccc(N3CCN(c4ccc(OC[C@H]5CO[C@](Cn6cncn6)(c6ccc(Cl)cc6Cl)O5)cc4)CC3)cc2)c1=O` (some centres not stated), the Potency entry in assay [1] and in assay [2] was “inactive” each time.
Regarding `Cc1n[nH]c(C)c1Cc1sc2c(c1C(=O)N1C[C@H](O)CO1)c(=O)n(C)c(=O)n2CC(C)C`, the Potency result in assay [1] and in assay [2] was “inactive” in each case.
With `CCOc1cc(C(=O)Nc2ccc(Cl)c(-c3nc4ccccc4[nH]3)c2)cc(OCC)c1OCC`, the Potency entry in assay [1] and in assay [2] was “inactive” in each case.
On to `CC(C)OC(=O)C1=CN(C(=O)c2ccc(F)c(F)c2)CC(C)(C)c2c1[nH]c1ccccc21`, for which the Potency entry in assay [1] and in assay [2] was “inactive” throughout.
Consider `CCc1ccc(CCOc2ccc(CC3SC(=O)NC3=O)cc2)nc1` (configuration not stated), for which the Potency entry in assay [1] and in assay [2] was “inactive” each time. The results for the activity, negative = cell killing in assay [3] (tumour line B) and in assay [3] (tumour line D) were -10.3% and -17.6%, respectively.
Regarding `Cn1cc(-c2ccc3nnc(C(F)(F)c4ccc5ncccc5c4)n3n2)cn1`, the Potency result in assay [1] and in assay [2] was “inactive” each time.
In the case of `CC1(C)CNc2cc(NC(=O)c3cccnc3NCc3ccncc3)ccc21`, the Potency entry in assay [1] and in assay [2] was “inactive” in each case.
Regarding `CN(C)c1ccc(Nc2nc(N)n(C(=O)c3c(F)cccc3F)n2)cc1`, the Potency entry in assay [1] and in assay [2] was “inactive” each time.
With `CNC(=O)c1ccc(C)c(-n2c(C)cc(OCc3ccc(F)cc3F)c(Br)c2=O)c1`, the Potency entry in assay [1] and in assay [2] was “inactive” each time.
With `C[C@@H]1CN(Cc2ccc(F)cc2)[C@@H](C)CN1C(=O)c1cc2c(C(=O)C(=O)N(C)C)cn(C)c2cc1Cl`, the Potency entry in assay [1] and in assay [2] was “inactive” in each case.
In the case of `O=C(c1cc(Cc2n[nH]c(=O)c3ccccc23)ccc1F)N1CCN(C(=O)C2CC2)CC1`, the Potency result in assay [1] and in assay [2] was “inactive” throughout.
